This note sets out measurements from PubChem BioAssay (EPA / NIEHS).

Molecules are shown by their SMILES. Inconclusive results are not listed. Active and inactive are the calls of the source. The calls were made as follows: active = hit-call score of the fitted dose curve at least 0.9, where 1 is the maximum; inconclusive = response in the unintended direction; inactive = score below 0.9.

The assay is described as follows: CCTE_Deisenroth_AIME_384WELL_CTox_Inactive: Cytotoxicity Assessment (CTOX) in CCTE's 384-well Estrogen Receptor Transactivation Assay without AIME metabolic competence (metabolism negative), Deisenroth Lab (AID 2284039).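 Also: cell viability via live-cell protease substrate cleaved to fluorescent probe; cells exposed 24 h to medium preincubated 2 h with alginate-water beads without S9; loss of fluorescence signal means loss of viability.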 The protocol: CCTE_Deisenroth_AIME_384WELL (AIME metabolism assay) is a cell-based, single-readout assay that uses VM7Luc4E2, a human mammary gland/breast cell line, with measurements taken at 24 hour after chemical dosing in a 384-well plate.CCTE_Deisenroth_AIME_384WELL_CTox_Inactive is one of four assay components measured or calculated from the CCTE_Deisenroth_AIME_384WELL assay. It is designed to make measurements of a protease substrate, a type of viability indicator, as detected with substrate cleavage to a fluorescent probe in living cells.CCTE_Deisenroth_AIME_384WELL_CTox_Inactive is a component of the CCTE_Deisenroth_AIME_384WELL assay that measures the effect of retroftting the VM7Luc ERTA assay with the Alginate Immobolization of Metabolic Enzymes (AIME) metabolism method. AIME is optimized to impart phase I hepatic metabolism using phenobarbital/beta-naphthoflavone induced hepatic S9 from male Sprague Dawley rats. Parent chemicals are incubated for 2 hours in the AIME assay prior to transfer to the VM7Luc ERTA assay plate. […] This endpoint evaluates cytotoxicity in metabolism negative mode. Using a type of flourescent probe in VM7Luc cells, loss-of-signal activity can be used to understand loss of viability. This assay endpoint, CCTE_Deisenroth_AIME_384WELL_CTox_Inactive, was analyzed with bidirectional fitting in the ERTA assay.
The AIME procedure consists of a preparative "pre-stamping" step using a barium chloride/poly-L-lysine (PLL) solution followed by "stamping" the lid in alginate-hepatic S9 (metabolism positive) or alginate-water (metabolism negative) to form microspheres. Once stamping is completed, the AIME lids are placed in duplicate microplates (metabolism positive or negative) containing chemical solutions and incubated for two hours to facilitate metabolic reactions. The conditioned medium, containing parent chemical or metabolites, is then transferred to the cell-based VM7Luc Estrogen Receptor Transactivation Assay (ERTA) for 24 hours. A typical experimental design tests a 10-point concentration series (0.002 - 200 uM) for 8 compounds (96-well format)1 or 32 compounds (384-well format)2 in single technical replicate. AIME assay controls include trans-stilbene (bioactivated control) and ethylparaben (bioinactivated control). ERTA assay plate controls include 17-beta estradiol (positive control) and DMSO (solvent control). Experiments typically comprise a minimum of four experimental replicates (n=4).
`C1=CCC=C1`: the result was inactive. As to `CCC(C)=NO`, the result was inactive.

`CC(C)CC(=O)CC(C)C`: the call was inactive.

On to `CCCCCCC1CCC(=O)O1` (configuration not stated), for which the call was inactive. For the compound `CC(=O)OC(C)(C)Cc1ccccc1`, the compound was classed as inactive.

With `CCCCOC(=O)COc1ccc(Cl)cc1Cl`, the outcome was inactive. In the case of `CC/C=C\CCO`, the outcome was inactive. As to `CCC(C)(CCC(C)C)C(=O)O` (configuration not stated), the compound was classed as inactive. The entry for `O=C(CC(C(=O)OC1CCCCC1)S(=O)(=O)O)OC1CCCCC1` (configuration not stated) is “inactive”; for `Oc1cccc2ccccc12` it is “inactive”. `CC[N+](CC)(CC(=O)Nc1c(C)cccc1C)Cc1ccccc1` (tested in a mixture with another compound): the result was inactive. Regarding `COC(=O)[C@]1(C)CCC[C@@]2(C)[C@H]1CC=C1C=C(C(C)C)CC[C@@H]12`, the call was inactive.
